Bioassay records: PubChem BioAssay, National Center for Advancing Translational Sciences (NCATS)
In the library only some 12% were active in any assay of this set; here they are far more common.
HCV inh – blocks hepatitis C virus; Huh7.5.1 HCVcc-Cre infection, luciferase reporter, 44 h; Potency, µM (titrated, usually from 41.8 µM), inactives show at the highest dose activity change, negative = inhibition, hits mostly inhibitors; 340,000 tested, 3.4% active; also: % is scaled to controls: 0 for no effect and ±100 for the full control effect
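Cells (1,000/well) were plated 4 h before compound, then infected with HCVcc-Cre virus (~0.5 moi). After 44 h further culture, infection was read as luciferase luminescence following a 15 min substrate incubation at room temperature.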
Pf growth 96h – inhibits malaria parasite growth, 96 h; P. falciparum luciferase reporter growth, 96 h; 320,000 tested, 6.9% active; Potency, µM (titrated, usually from 28.7 µM), for the others: top-dose activity change, negative = inhibition, usual class: inhibitors; AID 504834; also: % is scaled to controls: 0 for no effect and ±100 for the full control effect
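Luminescence readout: decreased luciferase signal marks inhibited growth of reporter-expressing P. falciparum in infected red cells (2% hematocrit, 0.05% parasitemia final), exposed to compound two generations (96 h, 37 C, 5% CO2).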
NS1 inh – influenza NS1 inhibition; Potency, µM (doses to about 46.1 µM), for inactives: at the highest dose activity, positive = more growth; 270,000 tested, 0.4% active; AID 2326; calls by dose curve; also: actives are rising curves; nearly all actives have a fitted effect of over 50% in size
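Growth recovery, yeast-based: influenza A NS1 expressed in S. cerevisiae causes slow growth, and suppressors are detected by OD600. The parent strain without NS1 is used as positive control.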
Pf growth 48h – inhibits P. falciparum growth in the first generation, 48 h. 310,000 tested, 5.9% active. AID 504832. P. falciparum luciferase growth in erythrocytes, 48 h. Potency, µM (top dose mostly 28.7 µM), inactives show at the top dose activity change, negative = inhibition, actives largely listed as inhibitors; also: % is scaled to controls: 0 for no effect and ±100 for the full control effect
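Luminescence readout; reporter = integrated firefly luciferase in P. falciparum. RBC culture at 2% hematocrit, 0.1% parasitemia final, 37 C/5% CO2; decreased signal taken as growth inhibition.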
AMA1-RON2 inh – inhibitors of Plasmodium falciparum AMA1-RON2 interaction; AlphaScreen AMA1-biotinylated RON2 peptide binding; Potency, µM (highest dose often 58.2 µM), inactives show top-dose activity change, negative = inhibition, usual class: inhibitors; 360,000 tested, 0.2% active;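 also: 0% = vehicle wells and -100% = peptide control; nearly all actives have a fitted effect of over 45% in size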
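AMA1 (3D7) with his tag at 25 nM final met compounds first, then biotinylated RON2 peptide at 25 nM; detection used donor plus acceptor beads, 10 µg/mL apiece, read by AlphaScreen after 30 min at room temperature.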
SARS PLP yeast – SARS-CoV PLP inhibition in yeast; S. cerevisiae expressing SARS-CoV PLpro, growth rescue; Potency, µM (top dose mostly 32.9 µM), without a hit: at the highest dose activity, positive = growth rescue, hits mostly activators; 330,000 tested, 0.19% active; AID 485353; calls by dose curve; also: 0% is about no effect; nearly all actives have a fitted effect of over 55% in size
Active calls of the source: *; ? = inconclusive; . = no result given; [ ] = remark or other dose. Unless noted, calls follow the shape of the dose curve; as a rule, active = well fitted curve in the direction sought with a large enough effect; inconclusive = small, poorly fitted or top-dose-only effect, or another doubt; inactive = no such curve, though single readings can be large; an effect the other way counts as inactive or inconclusive. Potency is read from the fitted curve at half-maximal effect.

SMILES	HCV inh	Pf growth 96h	NS1 inh	Pf growth 48h	AMA1-RON2 inh	SARS PLP yeast
c1ccc(CCNc2ccc3ncc(-c4cccc5ccccc45)n3n2)nc1	.	.	.	.	-2.4%	.
COC(=O)/C(=N/Nc1ccccc1C)N1CCCc2ccccc21	20.2%	?	4.4%	-0.4%	-21.0%	12.3%
COc1cc(SC)ccc1C(=O)NCCOc1c(C)cc(C)cc1C	.	4.65µM*	10.5%	13.1µM*	6.6%	-6.6%
O=C(c1cnn2c1NC(c1ccco1)CC2C(F)(F)F)N1CCN(c2cccc(Cl)c2)CC1 (centres undefined)	10µM*	.	-44.8%	?	-15.7%	11.1%
CCOC(=O)c1c(NC(=O)COC(=O)c2cc(OC)c(OC)cc2[N+](=O)[O-])sc(C)c1C	-9.0%	17.4%	-7.9%	8.8%	20.0%	-2.6%
CN(C)CCCNS(=O)(=O)c1ccc(N2CCN(Cc3ccc4c(c3)OCO4)CC2)c([N+](=O)[O-])c1	5.62µM*	9.28µM*	2.8%	11.7µM*	-13.5%	-0.4%
O=C(Nc1ccccc1C(=O)O)c1cc(S(=O)(=O)N2CCCCC2)c(Cl)cc1Cl	-4.9%	4.6%	?	-10.9%	-2.9%	0.0%
CNC(=S)Nc1cc(C(=O)N2CCCC2)ccc1N1CCCC1	-7.2%	5.22µM*	9.0%	22.2%	-6.6%	0.5%
Cc1nn(Cc2ccccc2)c2c1C(c1ccncc1)C(C#N)=C(N)O2 (centres undefined)	-16.4%	?	-3.4%	-16.6%	5.2%	-0.3%
COc1ccc(N2CCN(CCNC(=O)Nc3ccc(Cl)cc3)CC2)cc1	?	?	-2.2%	.	-11.6%	6.2%
c1ccc(CC2=NCCN2)cc1	22.5%	?	1.3%	-26.5%[12.8 µM]	7.1%	0.8%
C[C@@H]1CN([C@H](C)CO)C(=O)CCCn2cc(nn2)CO[C@H]1CN(C)C(=O)C1CC1	.	.	.	.	-6.2%	.
CCOCCCn1c(SCC(=O)Nc2cccc(S(=O)(=O)NC3=NCCCCC3)c2)nc2ccccc2c1=O	-17.2%	-9.6%	0.0%	6.57µM*	4.2%	-0.6%
CCC1(CC(C)C)SC(N)=NC1=O (centres undefined)	23.2%	.	.	.	2.3%	.
COCCNc1nc(-c2ccc(Cl)cc2C)c2sccc2n1	.	.	.	.	84.0%	.
OC[C@H](S)CS	.	0.601µM*	-35.8%	1.51µM*	.	.
CCOc1ccc(N2C(=O)CC(N)C2=O)cc1 (centres undefined)	5.01µM*	-6.2%	-50.7%	-10.8%	-1.6%	-118.6%
Cc1cc(C)c(Nc2cc(S(=O)(=O)O)c(N)c3c2C(=O)c2ccccc2C3=O)c(C)c1	13.0%	?	-16.3%	?	28.2µM*	-28.9%
Cc1ccc(NC(=O)C2CCN(C(=O)N3CCOc4ccccc43)CC2)cc1	-11.7%	13.1µM*	-6.2%	?	2.7%	4.9%
CN(C)C(=O)CSc1nc(-c2ccccc2)nc2c1CCCC2	?	9.28µM*	-5.3%	?	-7.4%	-12.2%
CN(Cc1ccccc1)CC(O)COc1ccc(CNCCc2cccnc2)cc1 (centres undefined)	?	1.4%	1.5%	5.22µM*	4.8%	0.3%
CCCCCCCCNC(=S)NCCN1CCCCC1	?	0.5%	.	8.28µM*	0.3%	3.8%
